An excerpt weighted towards active compounds, which were near 2.9% of everything screened.
ADAM17 inh: ADAM17 inhibitors, primary screen, biochemical, QFRET; Disintegrin and metalloproteinase domain-containing protein 17 (Homo sapiens), P78536; recombinant ADAM17, EDANS/DABCYL FRET peptide cleavage; inhibition, % at 6.95 µM; actives 0.83% (n = 370,000); AID 720648, 2013;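 active means inhibition above the mean of compounds lying between control limits plus 3 SD, set per campaign, cut at about 8.5% in these data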;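 further: 0% = DMSO-only wells as the low control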
ADAM10 inh: human ADAM10 inhibitors, primary screen, biochemical, QFRET, HTS. Disintegrin and metalloproteinase domain-containing protein 10 (Homo sapiens), O14672. recombinant ADAM10, EDANS/DABCYL FRET peptide cleavage, 3 h. inhibition, % at 7 µM. actives 0.62% (n = 370,000);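 active means inhibition above a per-campaign cutoff equal to the mean of compounds falling between control-based bounds plus 3 SD, cut at about 20% in these data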;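 further: 0% = DMSO wells while the 100% control is not disclosed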
KLK7 zymogen act: proKLK7 zymogen activators, primary screen, biochemical, fluorescence intensity; Kallikrein-7 (Homo sapiens), P49862; purified proKLK7, EDANS-DABCYL substrate fluorescence; 100% is mature enzyme control, 0% vehicle; activation, % at 7 µM; actives 0.9% (n = 370,000); AID 652039, 2013;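 active means activation above the mean of all tested compounds plus 3 SD, computed per campaign excluding outliers beyond control limits, cut at about 13% in these data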
PLC-gamma1 inh: PLC-gamma1 enzyme inhibitors, primary screen, biochemical, fluorescence, purified enzyme. AID 720700, 2013. actives 0.84% (n = 370,000). fluorogenic substrate. 1-phosphatidylinositol 4,5-bisphosphate phosphodiesterase gamma-1 (Homo sapiens), P19174. inhibition, % at 12.2 µM
PLC-beta3 inh: human PLC-beta3 inhibitors, primary screen, biochemical, fluorescence; 1-phosphatidylinositol 4,5-bisphosphate phosphodiesterase beta-3 (Homo sapiens), Q01970; Purified PLC-beta3, fluorogenic substrate; inhibition, % at 12.2 µM; actives 0.18% (n = 370,000); AID 720704, 2013; in the data active means inhibition above about 11%;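 further: 0% = median of compound wells on plate and 100% = full blocker control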
PLCg1 ctr: PLC-gamma1 enzyme inhibitors, counter-screen for PLC-beta3 inhibitor project, biochemical, fluorescence. actives 3.1% (n = 3,300). AID 743258, 2014. purified PLC-gamma1, fluorogenic substrate. shares compounds with PLC-gamma1 inh. inhibition, % at 12.3 µM
PLCb3 confirm: PLC-beta3 inhibitor confirmation, biochemical, fluorescence, purified enzyme; shares compounds with PLC-gamma1 inh; fluorogenic substrate fluorescence; inhibition, % at 12.3 µM; actives 1% (n = 3,300); AID 743261, 2014; in the data active means inhibition above about 11%
Starred values were filed as active, the others as inactive; i = inactive; . = not tested or not shown. Unless noted, no stated cut-off is given here; in the data, active means inhibition above about 9.5%; inactive means the rest.

SMILES	ADAM17 inh	ADAM10 inh	KLK7 zymogen act	PLC-gamma1 inh	PLC-beta3 inh	PLCg1 ctr	PLCb3 confirm
Cn1cc(/C=C/C(=O)N2CCCC(C(=O)c3ccc(C(C)(C)C)cc3)C2)cn1 (stereo not drawn)	2	6	0	1	-25	.	.
CCOC(=O)c1ccc(NC(=O)c2nc[nH]c2C(=O)NC2CCN(C(=O)OC(C)(C)C)CC2)cc1	-5	-17	0	11*	6	-8	-4
COc1ccc(-c2cc(N3CCCC3)n3ncnc3n2)cc1	-15	-56	-1	-18	-19	.	.
COC(=O)[C@]12C[C@H](CC(=O)N3CCCCC3)C(=O)N(Cc3ccccc3)C1=C[C@H](C(C)C)O[C@@H]2C1CC1	7	2	-1	8	13*	-5	-3
O=C(CSc1nnc(-c2ccc(Cl)cc2Cl)n1C1CCCCC1)N1CCCC1	4	14	1	11*	1	1	2
COc1cccc(OC)c1C(=O)Nc1cccc(NC(=O)c2cccs2)c1	-2	5	1	0	-6	.	.
COc1c(C)cc(C(=O)C2CCCN(C(=O)/C=C/c3ccccn3)C2)cc1C (stereo not drawn)	2	11	0	11*	11*	-4	-5
COc1ccc(C(=O)N2CCC(O)(c3ccc(F)cc3)CC2)cc1OC	1	8	-2	10*	4	-5	-3
O=S(=O)(c1ccc(NC(=S)N/N=C/c2ccc(O)c(O)c2)cc1)N1CCOCC1	-3	-4	1	-12	-23	.	.
CC1(C)N([O-])C(c2ccccc2)=C[N+](=O)C1(C)C	1	-8	0	10*	9	-5	0
O=C(Cc1cc(C(F)(F)F)cc(C(F)(F)F)c1)Nc1c(-c2ccccc2)[nH][nH]c1=O	-2	-2	0	-1	-9	.	.
COc1cc(OC)c(C(=O)Oc2ccc3c(c2)OCO3)cc1OC	8	13	0	11*	4	8	3
CC(CCN1CCC(C(O)(c2ccccc2)c2ccccc2)CC1)Oc1cccc(Cl)c1 (stereo not drawn)	1	6	1	3	3	.	.
O=C(CN1C(=O)c2ccccc2S1(=O)=O)N1CCN(Cc2ccc3c(c2)OCO3)CC1	0	2	0	9.7*	1	4	4
Cn1c(=O)c2cc(S(=O)(=O)NC(Cc3ccccc3)C(=O)NCc3ccco3)ccc2n(C)c1=O (stereo not drawn)	1	-8	0	75*	2	-6	-2
Cc1ccc(NC(=O)C2C3CC4OC(=O)C2C4C3)cc1Cl (stereo not drawn)	2	-2	0	9.6*	5	-6	-6
C[C@@H]1CN(c2ccc(N3CCNC[C@@H]3C)cc2C#N)C[C@H](C)O1	-6	-35	0	-22	-28	.	.
Cc1ccccc1CSc1n[nH]c(NS(=O)(=O)c2ccccc2)n1	1	15	0	10*	5	6	1
CCOC(CNC(=O)Cn1nc(C)c2ccccc21)OCC	2	4	0	9.9*	1	-2	2
CCC(=O)N1CCN(c2ccc(-n3c(=O)ccc4cnc5ccc(-c6cnc7ccccc7c6)cc5c43)cc2C(F)(F)F)CC1	-6	-37	-8	-102	-158	.	.
CC(C)N1Cc2nnn(Cc3ccccc3)c2-c2ccccc2S1(=O)=O	1	5	-1	3	6	.	.
Cc1cccc(C)c1-n1ncc(C(=O)NC2CCCC2)c1C1CCNCC1	3	-1	0	15*	2	0	6
CCOc1cc(CNCCc2ccccc2)ccc1OCC(=O)NC(C)(C)C	1	-1	0	9.9*	-9	-1	3
COc1ccccc1CN[C@@H]1CC[C@@]23CCCN2C(=O)CCC[C@H]3C1	-7	-10	.	0	1	.	.
COc1cccc(C(=O)NC2CC3CCCC(C2)N3CC(=O)Nc2ccc(N(C)C)cc2)c1 (stereo not drawn)	5	2	0	11*	5	-4	0
SMILES	ADAM17 inh	ADAM10 inh	KLK7 zymogen act	PLC-gamma1 inh	PLC-beta3 inh	PLCg1 ctr	PLCb3 confirm
CCn1c(=O)c([N+](=O)[O-])c(N2CCSCC2)c2ccccc21	0	13	0	12*	-5	-2	-2
Cc1ccccc1NC(=O)C1CC(=O)N(c2ccccc2F)C1 (stereo not drawn)	6	6	1	3	11*	-2	-1
COC(=O)C[C@@H]1CC[C@@H]2[C@H](COc3ccc(NC(=O)Nc4c(C)noc4C)cc3C(=O)N2C)O1	-3	-3	0	-1	-1	.	.
CC1(NC(=O)Cc2c(F)cccc2Cl)CCS(=O)(=O)C1 (stereo not drawn)	9	4	0	13*	-2	-2	-7
C[C@@H]1COc2cc(Br)ccc2S(=O)(=O)N1Cc1cn(Cc2ccc(Cl)cc2)nn1	-1	1	0	0	-1	.	.
COc1ccc2oc(-c3ccccc3)c(C(=O)O)c2c1	-405	i	6	-343	i	.	.
COC(=O)C[C@H]1CC[C@H]2[C@H](COc3ccc(NS(=O)(=O)c4cccc(F)c4)cc3C(=O)N2C)O1	1	2	0	1	4	.	.
CC(=O)c1cc(C)ccc1OC(=O)c1ccncc1	-1	0	0	1	-3	.	.
CN(C)S(=O)(=O)c1cc(C(=O)NCC2CCCO2)c(Cl)cc1Cl (stereo not drawn)	-1	0	1	9.5*	6	-1	3
OC(COc1c(Cl)cc(Cl)cc1Cl)CN1CCCCC1 (stereo not drawn)	1	10	0	15*	10	-3	1
CN=C1S/C(=C/c2cc(C)n(Cc3ccccc3)c2C)C(=O)N1C	0	1	.	-14	-18	.	.
O=C1CN(C(=O)c2ccccc2F)C(c2ccccc2)c2cc(Cl)ccc2N1 (stereo not drawn)	1	18	1	10*	-5	-4	0
COCCn1c(-c2ccccc2)nc(=S)c2c1CC(C)(C)OC2	5	8	0	-1	-3	.	.
Cc1[nH]c2ccccc2c1/C=N/Nc1nc(Nc2ccc(F)cc2)nc(N2CCOCC2)n1	-1	15	1	-1	4	.	.
COc1ccccc1C(=O)NCCC(=O)OCC(=O)Nc1ccc(S(N)(=O)=O)cc1	-4	3	0	1	-3	.	.
NS(=O)(=O)c1ccc(CCNC(=O)C2CCCCN2S(=O)(=O)c2ccccc2)cc1 (stereo not drawn)	0	7	-1	13*	4	-6	-2
O=C(COc1ccc(F)cc1)c1ccc2c(c1)CCCC2	6	8	-1	9.5*	7	-4	-2
COCc1c(C(=O)OCC(=O)c2c(N)n(CC(C)C)c(=O)n(C)c2=O)oc2ccccc12	3	1	0	2	1	.	.
COc1ccc(OCC2CN(C3CCCC3)S(=O)(=O)CCO2)cc1 (stereo not drawn)	-1	0	0	2	1	.	.

Source: PubChem BioAssay (The Scripps Research Institute Molecular Screening Center)
